Compound activity from PubChem.
Hits are enriched below; roughly 0.81% of the tested compounds scored in any of these assays.
TbPYK inhibitor: qHTS of Trypanosoma Brucei Inhibitors | AID 624173, 2012 | Potency, µM (top dose mostly 76.8 µM), for the others: at the top dose activity, negative = inhibition, hits mostly inhibitors | 410,000 tested, 0.12% active | TbPYK enzyme, Kinase-Glo Plus ATP luminescence, 45 min; note: % is set by controls: 0 for no effect and ±100 for the full control effect; nearly all actives have a fitted effect of over 50% in size
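Screened from lowest to highest concentration, compounds were pinned into TbPYK/substrate mixtures, and ADP (130 uM final) was added. Plates sat at room temperature for 45 min prior to Kinase-Glo Plus detection by luminescence.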
AMA1 RON2 block: qHTS for Inhibitors of AMA1-RON; Towards Development of Antimalarial Drug Lead: Primary Screen; Plasmodium falciparum AMA1 (3D7) - RON2 peptide interaction; AlphaScreen AMA1-biotinylated RON2 peptide binding; 360,000 tested, 0.2% active; Potency, µM (doses to about 58.2 µM), for the others: at the top dose activity change, negative = inhibition, usual class: inhibitors; AID 720542, 2013;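 note: 0% = vehicle wells and -100% = peptide control; nearly all actives have a fitted effect of over 45% in size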
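AMA1 (3D7) with his tag at 25 nM final met compounds first, then biotinylated RON2 peptide at 25 nM; detection used donor plus acceptor beads, 10 µg/mL apiece, read by AlphaScreen after 30 min at room temperature.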
SARS PLP yeast: qHTS of Yeast-based Assay for SARS-CoV PLP. S. cerevisiae expressing SARS-CoV PLpro, growth rescue. Potency, µM (series often up to 32.9 µM), without a hit: top-dose activity, positive = growth rescue, actives largely listed as activators. 330,000 tested, 0.19% active. AID 485353, 2010; calls by dose curve; note: 0% is about no effect; nearly all actives have a fitted effect of over 55% in size
LmPK inh: qHTS Assay for Inhibitors of Leishmania Mexicana Pyruvate Kinase (LmPK); Q27686; purified LmPK, Kinase-Glo ATP luminescence, 1 h; Potency, µM (titrated, usually from 57.5 µM), without a hit: at the highest dose activity change, negative = inhibition, usual class: inhibitors; 290,000 tested, 0.37% active; note: % is set by controls: 0 for no effect and ±100 for the full control effect
Target sequence (Q27686 whole entry, looked up): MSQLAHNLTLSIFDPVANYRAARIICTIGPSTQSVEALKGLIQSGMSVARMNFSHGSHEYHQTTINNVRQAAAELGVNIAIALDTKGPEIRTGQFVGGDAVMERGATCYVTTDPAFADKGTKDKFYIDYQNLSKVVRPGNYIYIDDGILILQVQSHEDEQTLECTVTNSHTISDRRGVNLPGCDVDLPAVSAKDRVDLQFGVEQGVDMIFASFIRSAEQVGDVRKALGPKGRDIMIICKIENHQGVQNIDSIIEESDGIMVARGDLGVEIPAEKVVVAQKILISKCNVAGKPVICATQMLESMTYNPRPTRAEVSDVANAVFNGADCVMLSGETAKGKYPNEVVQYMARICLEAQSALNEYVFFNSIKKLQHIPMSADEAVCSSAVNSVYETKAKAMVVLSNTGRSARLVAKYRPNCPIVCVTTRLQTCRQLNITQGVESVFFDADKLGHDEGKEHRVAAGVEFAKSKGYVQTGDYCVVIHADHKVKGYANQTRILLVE
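In 50 mM imidazole pH 7.2 with 7 mM MgCl2, LmPK (0.1 nM) turned over PEP (0.5 mM) and ADP (0.1 mM) for 1 h at room temperature. Luciferase read-out of ATP.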
RE007 growth inh: qHTS Assay for Inhibitors of the HIV-1 protein Vpr. S. pombe RE007 Vpr strain, BacTiter-Glo ATP luminescence, 24 h. Potency, µM (doses to about 92.2 µM), inactives show top-dose activity change, negative = less growth, actives largely listed as inhibitors. 360,000 tested, 0.21% active. AID 651644, 2012; active = well fitted falling curve with a large enough effect; inconclusive = small, poorly fitted or top-dose-only effect; inactive = no such curve, though single readings can be large or run the other way; note: % is set by controls: 0 for no effect and ±100 for the full control effect; nearly all actives have a fitted effect of over 50% in size
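Fission yeast RE007 carrying one integrated HIV-1 vpr copy, seeded at OD 0.01 in PMG+AL medium with 23 nL pinned compound. Grown 24 h at 30 degrees; viability read by BacTiter-Glo luminescence after 5 min.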
* marks the source's active call; other numbers are inactive results; ? = inconclusive; . = no result given; [ ] = remark or other dose. Unless noted, calls come from the whole dose curve; as a rule, active = well fitted curve in the direction sought with a large enough effect; inconclusive = small, poorly fitted or top-dose-only effect, or another doubt; inactive = no such curve, though single readings can be large; an effect the other way counts as inactive or inconclusive. Potency is the fitted concentration of half-maximal effect.

SMILES | TbPYK inhibitor | AMA1 RON2 block | SARS PLP yeast | LmPK inh | RE007 growth inh
COC(=O)c1sccc1S(=O)(=O)Nc1ccc(N2CCCCC2)cc1 | -2% | 14µM* | 0% | 1% | 3%
COc1ccc(N(C(=O)COc2ccccc2OC)S(=O)(=O)c2ccc(Cl)cc2)cc1 | 3% | . | . | . | .
S=c1[nH]nc(-c2cc(-c3ccco3)[nH]n2)n1-c1ccccc1 | ? | 89% | 5% | 13µM* | 22%
CCOC(=O)/C=C(\C)Sc1cc(O)c2ccccc2c1O | 7.1µM* | -16% | -7% | 10µM* | 63µM*
O=C(O)c1ccc(-c2nc3ccccc3s2)o1 | -1% | 23% | -1% | -18% | -4%
NC(N)=NN=C(/C=C/c1ccc([N+](=O)[O-])o1)/C=C/c1ccc([N+](=O)[O-])o1 | 3% | . | . | . | .
COc1ccccc1Nc1nc(N)nc(CSC(=S)N2CCCCC2C)n1 (configuration not stated) | 1% | 9%[2.32 µM] | 13µM* | 5% | -11%
C#CCN[C@@H]1CCc2ccccc21 | -4% | . | . | . | .
COc1ccc(NC(=O)CC2C(=O)N(c3ccc(F)cc3)C(=O)N2Cc2cccnc2)cc1 (configuration not stated) | 1% | . | . | . | .
COc1ccc(C(C#N)=C2C=CC(=NO)C=C2)cc1 | -15% | 16µM* | -21% | -4% | ?
C=CCNC(=O)C1CC2Cn3c(nc4ccccc43)C2N1C (configuration not stated) | 0% | -3% | 1% | -2% | 0%
C[C@H]1COC2=C1C(=O)C(=O)c1c2ccc2c1CCCC2(C)C | -4% | 28µM* | -4% | 0% | -29%
O=C(NC1CCCCCCC1)c1cnccn1 | 0% | 6% | -1% | 10% | 25%
CCc1nc2c(OCc3ccccc3)cccn2c1N(C)C(=O)c1ccc2c(c1)OCO2 | -1% | -21% | . | . | -27%
Cc1ccc(S(=O)(=O)C=CS(=O)(=O)c2ccc(C)cc2)cc1 | ? | ? | . | . | 1.4µM*
Oc1ccccc1-c1ccccc1 | -2% | . | . | . | .
O=C(/C=C/c1ccc(O)cc1)c1ccccc1 | ? | -13% | -2% | 13µM* | 50µM*
O=C(CN1C(=O)C2C3C=CC(C3)C2C1=O)NCCc1ccccc1 (configuration not stated) | ? | 0% | 3% | 2% | ?
CSc1ccc(C(=O)C2CCCN(Cc3cc4ccccc4[nH]3)C2)cc1 (configuration not stated) | -5% | 32µM* | -1% | 7% | -3%
Oc1ccccc1/C=N/Nc1nccnc1Cl | -8% | -5% | -33% | 16µM* | ?
COc1cc([N+](=O)[O-])cc(/C=N/NC(=O)C(C)Nc2ccccc2C)c1O (configuration not stated) | 1% | 16% | 22µM* | 4% | .
COc1cc(OC)c2c(-c3ccccc3)cc(=O)oc2c1C(CCN1CCOCC1)c1ccc(N(C)C)cc1 (configuration not stated) | 3% | 28µM* | 6% | . | -1%
Cc1csc(SCc2nnc(-c3ccccc3Br)o2)n1 | 2% | 0% | 2% | 2% | -21%
COc1ccc(-c2c(C#N)c(SCC(=O)Nc3cccc(Cl)c3)nc(C)c2C(=O)Nc2ccccc2)cc1OC | 1% | . | . | . | .
COc1ccc(C(=O)Oc2cc(/C=N/NC(N)=S)ccc2OC)cc1 | 0% | 2% | ? | 4% | -5%
SMILES | TbPYK inhibitor | AMA1 RON2 block | SARS PLP yeast | LmPK inh | RE007 growth inh
O=C(Nc1ccccc1)Nc1ccc(C(=O)N2CCCC2)cc1 | ? | 24% | -4% | 16µM* | -57%
COc1ccccc1N1CCN(/N=C\c2sccc2C)CC1 | -1% | 13µM* | 0% | -5% | -16%
O=C(O)C1C2C=CC(O2)C1C(=O)NCc1ccc2c(c1)OCO2 (configuration not stated) | 1% | 3% | -20% | 0% | -27%
COc1cccc(NC(=O)C2CCN(C(=O)[C@@H]3Cc4ccccc4CN3)CC2)c1 | 0% | -3% | -2% | 5% | 5%
CN1C(=O)SC(Nc2ccc(F)cc2)C1=O (configuration not stated) | 0% | 23% | -4% | -1% | -20%
CCC(/C=C1\Sc2ccc(OC)cc2N1CCO)=C\c1sc2ccc(OC)cc2[n+]1CCO | ? | 0%[2.32 µM] | -57% | 14µM* | ?
CN(C)C(=O)Oc1ccc(OC(=O)c2ccccc2)cc1 | ? | -4% | -2% | 13µM* | -20%
COC(=O)c1ccc(CCc2cc(O)ccc2O)cc1 | ? | -3% | . | . | 11µM*
